CHT allo act – allosterically activates the human high affinity choline transporter; CHT-expressing cells, membrane potential dye, choline EC20; stronger effect = higher value; LV-AA mutant CHT in HEK293 cells; B-score at 10 µM; hit rate 0.49% among 310,000; AID 488977;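 active means initial fluorescence not abnormally high and integrated response B-score, plate-corrected, over 3 SD above library mean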
CHT inh – inhibitors of human choline transporter CHT | CHT-expressing cells, membrane potential dye, choline response; stronger effect = lower value | B-score at 10 µM | hit rate 0.86% among 310,000 | AID 488975;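 active means B-score over 3 SD under the library average, and starting fluorescence ratio not unusually high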;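 further: choline stimulus applied at its EC90 after an EC20 pre-addition; B-score computed on integrated fluorescence ratio after choline addition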
PGE2 EP2 inh – EP2 receptor (human) inhibition; inhibition, % at 25 µM; C6 glioma cells expressing human EP2, cAMP TR-FRET; cells stimulated with saturating PGE2; AID 1422; P43116; hit rate 0.52% among 260,000;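 active means percent inhibition above 40 after rounding to a whole number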;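 further: rat C6 glioma host cells with rolipram phosphodiesterase inhibitor present; the protocol text gives 20 µM as final concentration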
Target sequence (P43116 whole entry, looked up): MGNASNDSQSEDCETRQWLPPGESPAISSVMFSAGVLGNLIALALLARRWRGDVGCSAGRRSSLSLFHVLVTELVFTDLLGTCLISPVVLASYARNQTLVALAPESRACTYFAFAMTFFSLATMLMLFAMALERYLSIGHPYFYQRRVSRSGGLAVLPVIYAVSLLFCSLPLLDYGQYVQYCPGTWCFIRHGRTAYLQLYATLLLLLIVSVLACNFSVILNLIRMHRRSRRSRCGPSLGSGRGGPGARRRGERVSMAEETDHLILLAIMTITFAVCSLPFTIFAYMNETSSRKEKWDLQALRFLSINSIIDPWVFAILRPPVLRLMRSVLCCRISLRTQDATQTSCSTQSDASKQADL
EP2 modulator – modulates human prostaglandin E2 receptor EP2 signaling. EP2-expressing cells, cAMP HTRF FRET, PGE2 co-stimulation. AID 940. hit rate 0.83% among 260,000. P43116. induction, % at 25 µM;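 active means compounds whose cAMP rise, as percent of the full-agonist control response, exceeds 60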;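 further: rat C6 glioma line stably carrying human EP2 under a CMV promoter; the protocol text gives 20 µM as final concentration; 100% = response of wells given 1 µM PGE2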
* hit, by the source's call; i = inactive; . = no result shown; ! = a repeat was not active. Most compounds without a hit are left out; they make up all but 2% or so of the library.

SMILES	CHT allo act	CHT inh	PGE2 EP2 inh	EP2 modulator
CCN(CC)c1nc2cc(C)ccc2cc1/C=C(\C#N)C(N)=O	i	i	6.4	62.5*
Cc1cc(-c2cncnc2C2CCCN(C(=O)Cc3ccccc3F)C2)on1 (stereo unspecified)	.	.	.	-12.4
Cc1n[nH]c(C)c1N1C(=O)c2cccc3c(Br)ccc(c23)C1=O	i	-7.37*	27.6	-7.7
CCOC(=O)N1CCN(C(=O)c2ccc3c(c2)N(Cc2ccc(F)cc2)CCS3)CC1	i	-5.16*	.	.
COc1ccc(CN(Cc2cnn(C)c2C)CC2CCCO2)cc1OC (stereo unspecified)	.	.	5.2	-14.1
Cc1cc(C)nc(SCCn2c(N3CCCC3)nc3c2c(=O)n(C)c(=O)n3C)n1	.	.	14.7	8.9
O[C@@H](c1cc([C@@]23C[C@H]4CC[C@@H]2C[C@H](C4)C3)nc2c(Cl)cc(Cl)cc12)[C@@H]1CCCCN1	.	.	76.5*	19.5
COc1ccccc1C(c1nnnn1C(C)(C)C)N1CCC(C(N)=O)CC1 (stereo unspecified)	.	.	21.9	-7.2
Cc1ccc(Cl)cc1NC(=O)CSc1nc2sc(C)c(C)c2c(=O)[nH]1	.	.	16.2	-13.4
Cc1cc(N/N=C/c2ccccc2O)nc(-c2ccccc2O)n1	i	i	60.1*	-56.7
COc1ccccc1C1(O)CCCN(CC(O)c2ccc3c(c2)CCCN3C(C)=O)C1 (stereo unspecified)	.	.	1.9	-13.7
Cc1ccc(-c2nc(=S)c3c(n2Cc2ccco2)CC(C)(C)OC3)cc1	11.6*	i	3.3	45.8
O=C(CCc1ccccc1)N1CCC(n2nnc3cccnc32)CC1	.	.	.	-54.6
O=C(Nc1ccc(Nc2ccc3c(c2)C(=O)c2ccccc2C3=O)c2c1C(=O)c1ccccc1C2=O)c1ccccc1	.	.	44.5*	-14.5
CCN(CC)S(=O)(=O)c1ccc(Cl)c(NC(=O)c2ccccc2C)c1	i	i	8.9	62.7*
CCc1cc2cccc(C)c2nc1SCC(=O)N1CCCC1	.	.	8.3	64.5*
COC(=O)c1cc2ccsc2n1Cc1nc(-c2cccc(Cl)c2)oc1C	i	i	11.1	61.5*
COc1ccc2c(Cl)c(C(=O)Nc3cccc(C(C)=O)c3)sc2c1	.	.	15.9	-7.1
O=C(O)C[C@H]1OCC=C2C[N+]3([O-])CC[C@@]45c6ccccc6N[C@@H]4[C@@H]1[C@@H]2C[C@H]53 (stereo partly specified)	.	.	54.4*	-5.1
O=C(CN1CC[n+]2c(-c3cccs3)csc21)c1ccc(-c2ccccc2)cc1	i	i	4.4	-55.0
N=c1n(CCN2CCCCC2)c2ccccc2n1CC(O)COc1ccccc1 (stereo unspecified)	7.17*	i	22.0	10.2
Oc1cc(O)c2c(c1)O[C@@H](c1ccc(O)c(O)c1)[C@H](O[C@@]1(c3cc(O)c(O)c(O)c3)Oc3cc(O)cc(O)c3[C@H](O)[C@H]1O)C2	.	.	57.0*	11.7
COc1ccc(-n2c(=O)c3c(C)c(C)sc3n(Cc3cccc(F)c3)c2=O)c(OC)c1	i	i	4.6	60.6*
CCn1c(=N)n(CC(O)COc2cccc(C)c2)c2ccccc21 (stereo unspecified)	i	i	7.9	0.7
CC1(C)N=C(N)N=C(N)N1c1cccc(CSc2ccccc2)c1	.	.	51.6*	19.6
SMILES	CHT allo act	CHT inh	PGE2 EP2 inh	EP2 modulator
CN1C(=O)CSc2ccc(NC(=O)Nc3ccccn3)cc21	i	i	20.0	-30.7
COc1cc(/C=C2\C(=O)NC(=S)N(c3ccc(Br)cc3C)C2=O)ccc1O	.	.	73.7*	-94.7
CCCc1nnc(SCC(=O)Nc2cc(C)on2)n1CC	.	.	13.4	7.6
C[N+](C)(C)CCN[N@+]1(C)CCCc2ccccc21	.	.	40.5*	18.6
Nc1nc2ccccc2nc1N1CCCC1	i	i	9.4	12.5
Cc1onc(-c2ccccc2Cl)c1C(=O)Nc1ccc(S(=O)(=O)NCC2CCCO2)cc1 (stereo unspecified)	i	i	12.7	20.9
CN(C)Cc1c(C(=O)N/N=C/c2ccco2)nnn1-c1nonc1N	i	i	.	.
CCOC(=O)Cc1csc(NC(=O)CSc2nc(C(C)C)nc3sc(C)c(C)c23)n1	.	.	4.8	38.1
N#CC1=C(N)Oc2n[nH]c(-c3cccs3)c2C1c1cccs1 (stereo unspecified)	i	i	52.0*	-19.8
CCN(CC)CCN1C(=O)C(=O)/C(=C(\O)c2cc(C)ccc2C)C1c1cccnc1 (stereo unspecified)	.	.	12.0	-6.0
Cc1ccc(C)c(NC(=O)CSc2nnc3c4c5c(sc4nc(C)n23)CCCC5)c1	.	.	9.2	-9.8
CCN1CCN(CCC(=O)O)CC1	.	.	6.7	-11.2
CCn1c(SCC(=O)Nc2cccc3ccccc23)nnc1-c1ccccc1Br	.	.	14.3	-21.1
O=C1C(=Cc2cccnc2)C(=O)c2ccccc21	.	.	42.0*	-116.6
O=C(Nc1ccccc1-c1nc2ccccc2s1)c1cccnc1Cl	i	i	13.1	63.1*
O=C(CSc1ccc(-c2nc3ccccc3[nH]2)cn1)Nc1cccc(F)c1	.	.	49.1*	-91.5
N#Cc1cc2cc3c(cc2nc1SCC(=O)NCCc1ccccc1)OCCO3	.	.	37.6	72.5*
Cn1c(=N)n(CC(=O)c2ccc(Br)cc2)c2ccccc21	i	i	.	.
COC1=CC(=O)C=C(OC)C1=O	.	.	74.6*	-24.1
Clc1ccc(-c2c[n+](Cc3ccc(Br)cc3)c3n2CCCCC3)cc1	i	i	5.3	-27.3
CCCCC[C@@H](O)[C@@H]1C(=O)O[C@@H](C)[C@@H](O)C=C/C=C\C=CC=C/C=C(/C)[C@H](O)C[C@H](O)C[C@H](O)C[C@H](O)C[C@H](O)C[C@H](O)C[C@@H]1O	.	.	50.0*	22.8
CCCCCCCCNC(C)C(O)c1ccc(SC(C)C)cc1 (stereo unspecified)	i	i	115.3*!	-23.0
O=S1(=O)CC(O)C(O)C1 (stereo unspecified)	.	.	7.0	-13.7
O=C(Nc1ccc2c(c1)CCC2)c1snc2c(=O)[nH]cnc12	.	.	12.2	-12.0
CC1CCN(Cc2c(C(=O)N/N=C/c3ccc(C(C)C)cc3)nnn2-c2nonc2N)CC1	6.36*	i	.	.
SMILES	CHT allo act	CHT inh	PGE2 EP2 inh	EP2 modulator
CCOC(=O)/C(=C\c1cn(C)c2ccccc12)[N+](=O)[O-]	i	i	41.5*	-89.8
CC1=NN(C(=O)COc2cc(C)ccc2C(C)C)C(O)(c2ccccc2)C1 (stereo unspecified)	i	i	3.2	60.6*
O=C(COc1cccc2ccccc12)Nc1ccc(Cl)cc1C(=O)O	i	-7.31*	.	.
CC(=O)Nc1ccc(S(=O)(=O)N(Cc2ccccc2)c2ccccc2F)cc1	i	i	7.3	64.2*
Cc1cc(N/N=C\c2ccccc2)nc(-c2ccccc2O)n1	i	i	15.4	6.6
Cc1ccc(C(C(=O)NC2CCCCC2)N(Cc2ccco2)C(=O)Cc2cccs2)cc1 (stereo unspecified)	.	.	8.6	61.5*
O=C(NC(c1ccccc1)c1ccccc1)c1ncoc1-c1cccs1	.	.	.	40.9
CCC(c1nnnn1Cc1ccco1)N(Cc1ccco1)Cc1cc2c(C)ccc(C)c2[nH]c1=O (stereo unspecified)	.	.	10.1	41.0
CCn1c(=O)cc(OCC(=O)NCCC(C)C)c2ccccc21	i	i	9.4	-1.3

Bioassay records as filed in PubChem.
